The source of these data is PubChem BioAssay (NCI).

Compounds without any hit were thinned out: in the full panel of roughly 79,000, 15% have a hit. Activity calls are given as the source filed them. Rule as the data show it: active = growth inhibition above about 70%; inactive = the rest.

The nature of one assay: NCI Yeast Anticancer Drug Screen. Data for the mec2-1 strain (AID 157). The following applies: S. cerevisiae mec2-1 strain, at 33.0 µM, hits give high values. The method, boiled down:
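Using mec2-1 yeast: add compound, measure growth, express inhibition versus vehicle-treated cultures.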
Turning to `C/C(=N\NC(=S)SCc1ccccc1)c1ccccn1`, the growth inhibition is 96% (active).

As for `CC[C@@]1(O)C(=O)OCc2c1cc1n(c2=O)Cc2cc3c(N)cccc3nc2-1`, the growth inhibition was 23% (inactive).

For `CN(C)c1ccc(Sc2ccc3nc(N)nc(N)c3c2)cc1`, the growth inhibition is 13% (inactive).

Turning to `CC(=O)OCCOCNC(=S)N/N=C(\C)c1cnccn1`, the growth inhibition is 27% (inactive).

As for `COc1ccc(C2c3cc4c(cc3OC(C)(O)C2C)OCO4)c(OC)c1` (stereo not drawn), the growth inhibition is 15% (inactive).

Turning to `COc1cc(C2SCC(=O)N2c2ccc(-c3ccc(-n4c(-c5ccccc5)nc5ccccc5c4=O)cc3)cc2)cc(OC)c1OC` (stereo not drawn), the growth inhibition is 4% (inactive).

Take `COc1ccc(Br)c(C(=O)Sc2nnnn2-c2cccc(Cl)c2)c1`: the growth inhibition is 12% (inactive).

For `O=C(NNc1ccnc2cc(Cl)ccc12)/C(=C\c1ccccc1Cl)NC(=O)c1ccccc1`, the growth inhibition is 20% (inactive).

As for `CSC(=S)Nc1cccc(C)n1`, the growth inhibition is -36% (inactive).

In the case of `O=C(/C=C\c1ccc(Cl)cc1Cl)c1cccs1`, the growth inhibition was 10% (inactive).

As to `COc1ccc(-c2cn(-c3ccc(I)cc3)c3ncnc(N)c23)cc1`, the growth inhibition is 0% (inactive).

For the compound `CN(C)c1ccc(C(C#N)=C(C#N)C#N)cc1`, the growth inhibition was 3% (inactive).

As for `COc1cc(/C=C2\CCc3ccccc3C2=O)cc(OC)c1OC`, the growth inhibition was 22% (inactive).

Consider `CC(C)/C(Cl)=N\OC(=O)Nc1cccc(Cl)c1`, for which the growth inhibition was 2% (inactive).

Regarding `CC1(C)[C@@H]2CC[C@]1(C)[C@H](OC(=O)CSC#N)C2`, the growth inhibition is 86% (active).

For the compound `NNC(=O)CCc1ccc2ccc3ccccc3c2c1`, the growth inhibition was 2% (inactive).

With `COc1ccc(/C(C)=N/OC(=O)c2c(-c3ccccc3Cl)noc2C)cc1CN1CCOCC1`, the growth inhibition was 7% (inactive).

As for `C=CC(C)(O)CCC1C(=C)C(O)CC2C(C)(C)CCCC12C` (stereo not drawn), the growth inhibition was 4% (inactive).

Turning to `S=C(Nc1ccc(Cl)c(Cl)c1)SCc1ccc2c(c1)OCO2`, the growth inhibition is 99% (active).

Take `COc1cc(C2C3=C(COC3=O)Oc3cc4c(cc32)OCO4)ccc1O` (stereo not drawn): the growth inhibition was -4% (inactive).

Consider `S=C(Nc1ccc(Cl)cc1)SC1CCCCC1`, for which the growth inhibition is 99% (active).

Consider `Nc1nc(-c2cccnc2)cc(-c2cc(-c3cccnc3)nc(N)n2)n1`, for which the growth inhibition is 0% (inactive).

As to `COC1=CC(=O)C2C(C1=O)C(c1ccc(Cl)cc1)[C@@H]2C` (stereo partly drawn), the growth inhibition is 98% (active).

Turning to `c1ccc(-c2nc3cccnc3s2)cc1`, the growth inhibition was -12% (inactive).

For the compound `O=[N+]([O-])c1cc(CCl)ccc1CCl`, the growth inhibition was 93% (active).

Take `COc1ccc(/C=C2\SC(=S)N(/C=C/c3nc4ccccc4[nH]c3=O)C2=O)cc1OC`: the growth inhibition is 66% (inactive).

With `CCCN(CCC)CC(O)c1cc(-c2ccc(Cl)cc2)nc2c(C)c(Cl)ccc12` (stereo not drawn), the growth inhibition was 98% (active).

`O=C(Nc1ccccc1)OCCc1ccc(Cl)c(Cl)c1`: the growth inhibition is 20% (inactive).

As to `CC(O)C(O)C(O)C(/C=N\Nc1ccccc1)=N/Nc1ccccc1` (stereo not drawn), the growth inhibition was 46% (inactive).

As to `C#CCCCc1ccccc1`, the growth inhibition is 31% (inactive).

Take `CC(=O)Cc1ccc[cH-]1.[Fe+2].c1cc[cH-]c1`: the growth inhibition was 12% (inactive).

With `Cc1cc(I)ccc1N`, the growth inhibition was 87% (active).

With `FC(F)(F)c1cc(NC(=S)N2c3ccccc3-n3cccc3C2c2cccnc2)cc(C(F)(F)F)c1` (stereo not drawn), the growth inhibition was -1% (inactive).

For the compound `CC(C)(CN1CCCCC1)C(=O)CC(SCCS(=O)(=O)O)c1ccc(Br)cc1` (stereo not drawn), the growth inhibition was 18% (inactive).

`C[Si](C)(C)CNC(=O)OCc1ccccc1`: the growth inhibition is 1% (inactive).

In the case of `CC(C(=O)N1C(=O)N(C(=O)[C@H](C)C(O)c2ccccc2)[C@H](c2ccccc2)[C@H]1c1ccccc1)[C@@H](O)c1ccccc1` (stereo partly drawn), the growth inhibition is 33% (inactive).

Consider `Oc1cccc2c(Cl)ccnc12`, for which the growth inhibition was 97% (active).

Turning to `O=C1C=CC(=C(c2ccccc2)c2ccccc2)c2ccccc21`, the growth inhibition was -1% (inactive).

Consider `S=C(S)NN1CCOCC1`, for which the growth inhibition is 28% (inactive).

The same assay, now with this note: S. cerevisiae mec2-1 strain, at 50.0 µM (retest, dose inferred, filed as 5.0), hits give high values.
As to `C/C(=N\NC(=S)SCc1ccccc1)c1ccccn1`, the growth inhibition is 96% (active).

For the compound `CC[C@@]1(O)C(=O)OCc2c1cc1n(c2=O)Cc2cc3c(N)cccc3nc2-1`, the growth inhibition was 5% (inactive).

In the case of `CN(C)c1ccc(Sc2ccc3nc(N)nc(N)c3c2)cc1`, the growth inhibition is 80% (active).

With `CC(=O)OCCOCNC(=S)N/N=C(\C)c1cnccn1`, the growth inhibition is 44% (inactive).

Consider `COc1ccc(C2c3cc4c(cc3OC(C)(O)C2C)OCO4)c(OC)c1` (stereo not drawn), for which the growth inhibition was 63% (inactive).

Take `COc1cc(C2SCC(=O)N2c2ccc(-c3ccc(-n4c(-c5ccccc5)nc5ccccc5c4=O)cc3)cc2)cc(OC)c1OC` (stereo not drawn): the growth inhibition was 3% (inactive).

For `COc1ccc(Br)c(C(=O)Sc2nnnn2-c2cccc(Cl)c2)c1`, the growth inhibition is 72% (active).

On to `O=C(NNc1ccnc2cc(Cl)ccc12)/C(=C\c1ccccc1Cl)NC(=O)c1ccccc1`, for which the growth inhibition is -30% (inactive).

For the compound `CSC(=S)Nc1cccc(C)n1`, the growth inhibition is 99% (active).

Take `O=C(/C=C\c1ccc(Cl)cc1Cl)c1cccs1`: the growth inhibition is 18% (inactive).

`COc1ccc(-c2cn(-c3ccc(I)cc3)c3ncnc(N)c23)cc1`: the growth inhibition is 78% (active).

As for `CN(C)c1ccc(C(C#N)=C(C#N)C#N)cc1`, the growth inhibition was 82% (active).

Consider `COc1cc(/C=C2\CCc3ccccc3C2=O)cc(OC)c1OC`, for which the growth inhibition was 14% (inactive).

As for `CC(C)/C(Cl)=N\OC(=O)Nc1cccc(Cl)c1`, the growth inhibition is 30% (inactive).

Regarding `CC1(C)[C@@H]2CC[C@]1(C)[C@H](OC(=O)CSC#N)C2`, the growth inhibition was 98% (active).

Regarding `NNC(=O)CCc1ccc2ccc3ccccc3c2c1`, the growth inhibition was 2% (inactive).

As for `COc1ccc(/C(C)=N/OC(=O)c2c(-c3ccccc3Cl)noc2C)cc1CN1CCOCC1`, the growth inhibition is 98% (active).

For `C=CC(C)(O)CCC1C(=C)C(O)CC2C(C)(C)CCCC12C` (stereo not drawn), the growth inhibition was 52% (inactive).

Take `S=C(Nc1ccc(Cl)c(Cl)c1)SCc1ccc2c(c1)OCO2`: the growth inhibition was 98% (active).

On to `COc1cc(C2C3=C(COC3=O)Oc3cc4c(cc32)OCO4)ccc1O` (stereo not drawn), for which the growth inhibition is -10% (inactive).

With `S=C(Nc1ccc(Cl)cc1)SC1CCCCC1`, the growth inhibition was 40% (inactive).

For the compound `Nc1nc(-c2cccnc2)cc(-c2cc(-c3cccnc3)nc(N)n2)n1`, the growth inhibition was 33% (inactive).

Turning to `COC1=CC(=O)C2C(C1=O)C(c1ccc(Cl)cc1)[C@@H]2C` (stereo partly drawn), the growth inhibition is 99% (active).

For the compound `c1ccc(-c2nc3cccnc3s2)cc1`, the growth inhibition was 20% (inactive).

For the compound `O=[N+]([O-])c1cc(CCl)ccc1CCl`, the growth inhibition was 97% (active).

Turning to `COc1ccc(/C=C2\SC(=S)N(/C=C/c3nc4ccccc4[nH]c3=O)C2=O)cc1OC`, the growth inhibition was 45% (inactive).

As for `CCCN(CCC)CC(O)c1cc(-c2ccc(Cl)cc2)nc2c(C)c(Cl)ccc12` (stereo not drawn), the growth inhibition is 98% (active).

In the case of `O=C(Nc1ccccc1)OCCc1ccc(Cl)c(Cl)c1`, the growth inhibition was 65% (inactive).

For the compound `CC(O)C(O)C(O)C(/C=N\Nc1ccccc1)=N/Nc1ccccc1` (stereo not drawn), the growth inhibition is 51% (inactive).

Regarding `C#CCCCc1ccccc1`, the growth inhibition was 18% (inactive).

Take `CC(=O)Cc1ccc[cH-]1.[Fe+2].c1cc[cH-]c1`: the growth inhibition was -12% (inactive).

For `Cc1cc(I)ccc1N`, the growth inhibition was 87% (active).

On to `FC(F)(F)c1cc(NC(=S)N2c3ccccc3-n3cccc3C2c2cccnc2)cc(C(F)(F)F)c1` (stereo not drawn), for which the growth inhibition was 51% (inactive).

`CC(C)(CN1CCCCC1)C(=O)CC(SCCS(=O)(=O)O)c1ccc(Br)cc1` (stereo not drawn): the growth inhibition is 11% (inactive).

Take `C[Si](C)(C)CNC(=O)OCc1ccccc1`: the growth inhibition is 32% (inactive).

With `CC(C(=O)N1C(=O)N(C(=O)[C@H](C)C(O)c2ccccc2)[C@H](c2ccccc2)[C@H]1c1ccccc1)[C@@H](O)c1ccccc1` (stereo partly drawn), the growth inhibition was 51% (inactive).

In the case of `Oc1cccc2c(Cl)ccnc12`, the growth inhibition was 99% (active).

In the case of `O=C1C=CC(=C(c2ccccc2)c2ccccc2)c2ccccc21`, the growth inhibition was 89% (active).

Turning to `S=C(S)NN1CCOCC1`, the growth inhibition was -4% (inactive).
